# “And” between values parts separate entries of the source, which are not always exact repeats. Identical values can stand only once. Some compounds were tested as several samples or in several runs, with calls that do not always agree. The source made the active and inactive calls. Rule for the calls: active = hit-call score of the fitted dose curve at least 0.9, where 1 is the maximum; inactive = score below 0.9.
# Legend:
# [1] = BSK_hDFCGF_SRB: Viability Assessment in the BioMAP Diversity Plus: hDFCGF Assay (AID 2283061); details: primary human foreskin fibroblasts;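 note: cells exposed to compound for 24 h before the read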
# In short: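 Human foreskin fibroblasts in 96-well plates were treated 24 h. Total protein was measured by 0.1% SRB staining after 10% TCA fixation, read at 560 nm. Data were fitted bidirectionally against DMSO.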
# [2] = read-out: TIMP metallopeptidase inhibitor 1 (TIMP1), TIMP1 (gene 7076); experiment: BSK_hDFCGF_TIMP1: BioMAP Diversity Plus: hDFCGF Assay for TIMP metallopeptidase inhibitor 1 (TIMP1) Biomarker Activity (AID 2283062); details: primary human foreskin fibroblasts; actives raise or lower the signal
# In short: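 Human foreskin fibroblast primary cultures dosed for 24 h; secreted/surface TIMP-1 quantified by ELISA. Bidirectional curve fitting against DMSO baseline; cytotoxicity tracked in parallel cultures by SRB total-protein staining.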
# [3] = read-out: Monokine induced gamma interferon (MIG), CXCL9 (gene 4283); experiment: BSK_hDFCGF_MIG: BioMAP Diversity Plus: hDFCGF Assay for Monokine induced gamma interferon (MIG) Biomarker Activity (AID 2283063); details: primary human foreskin fibroblasts; actives raise or lower the signal
# In short: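 MIG/CXCL9 measured by ELISA 24 h after dosing primary human skin fibroblasts. Activity fitted in both directions against DMSO controls. Cytotoxicity was checked in parallel cultures by SRB staining read at 560 nm.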
# [4] = read-out: Matrix Metallopeptidase 1 (MMP1), MMP1 (gene 4312); experiment: BSK_hDFCGF_MMP1: BioMAP Diversity Plus: hDFCGF Assay for Matrix Metallopeptidase 1 (MMP1) Biomarker Activity (AID 2283064); details: primary human foreskin fibroblasts; actives raise or lower the signal
# In short: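 Primary human foreskin fibroblasts exposed to chemicals for 24 h; MMP1 measured by ELISA. Cytotoxicity tracked by SRB staining in parallel cultures; bidirectional fit relative to DMSO.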
# [5] = read-out: Vascular cell adhesion molecule 1 (VCAM1), VCAM1 (gene 7412); experiment: BSK_hDFCGF_VCAM1: BioMAP Diversity Plus: hDFCGF Assay for Vascular cell adhesion molecule 1 (VCAM1) Biomarker Activity (AID 2283065); details: primary human foreskin fibroblasts; actives raise or lower the signal;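 for AC50: VCAM-1 protein level quantified by ELISA after 24 h chemical exposure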
# In short: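 Human foreskin fibroblast primary cells dosed with chemical, VCAM-1 measured by ELISA at 24 h. Bidirectional curve fitting relative to DMSO as negative control/baseline.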
# [6] = read-out: Intercellular Adhesion Molecule 1 (ICAM1), ICAM1 (gene 3383); experiment: BSK_KF3CT_ICAM1: BioMAP Diversity Plus: KF3CT Assay for Intercellular Adhesion Molecule 1 (ICAM1) Biomarker Activity (AID 2283067); details: primary human keratinocytes with fibroblasts; actives raise or lower the signal
# In short: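 Human keratinocyte–foreskin fibroblast co-culture was treated for 24 h. Cell-surface ICAM-1 was quantified by ELISA, fitted bidirectionally relative to DMSO. Cytotoxicity was checked in parallel cultures by SRB total-protein staining.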
# [7] = read-out: Interferon-gamma inducible Protein 10 (IP10), CXCL10 (gene 3627); experiment: BSK_KF3CT_IP10: BioMAP Diversity Plus: KF3CT Assay for Interferon-gamma inducible Protein 10 (IP10) Biomarker Activity (AID 2283068); details: primary human keratinocytes with fibroblasts; actives raise or lower the signal
# In short: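 KF3CT co-culture (keratinocytes + foreskin fibroblasts), 24 h compound, IP-10 by ELISA; bidirectional fit vs DMSO baseline.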
# [8] = BSK_KF3CT_SRB: Viability Assessment in the BioMAP Diversity Plus: KF3CT Assay (AID 2283069); details: primary human keratinocytes with fibroblasts;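 note: total protein by sulforhodamine B staining as a cytotoxicity measure; read 24 h after compound addition; fitted for both signal gain and loss against DMSO baseline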
# In short: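 Human keratinocyte and foreskin fibroblast co-culture exposed to chemical for 24 h. Total protein measured in parallel cultures by 0.1% sulforhodamine B staining after 10% TCA fixation, read at 560 nm; bidirectional fit relative to DMSO.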
# [9] = read-out: Interleukin-1 alpha (IL1a), IL1A (gene 3552); experiment: BSK_KF3CT_IL1a: BioMAP Diversity Plus: KF3CT Assay for Interleukin-1 alpha (IL1a) Biomarker Activity (AID 2283070); details: primary human keratinocytes with fibroblasts; actives raise or lower the signal
# In short: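 Primary human keratinocyte plus foreskin fibroblast co-culture, dosed and measured at 24 h in 96-well plates. IL-1a level quantified by ELISA; bidirectional fit relative to DMSO.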
# [10] = read-out: TIMP metallopeptidase inhibitor 2 (TIMP2), TIMP2 (gene 7077); experiment: BSK_KF3CT_TIMP2: BioMAP Diversity Plus: KF3CT Assay for TIMP metallopeptidase inhibitor 2 (TIMP2) Biomarker Activity (AID 2283071); details: primary human keratinocytes with fibroblasts; actives raise or lower the signal
# In short: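 Human primary keratinocyte/foreskin fibroblast co-culture dosed with chemical and sampled at 24 h. TIMP-2 levels quantified by ELISA; bidirectional fitting against DMSO negative control as baseline.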
# [11] = read-out: Transforming growth factor beta 1 (TGFb1), TGFB1 (gene 7040); experiment: BSK_KF3CT_TGFb1: BioMAP Diversity Plus: KF3CT Assay for Transforming growth factor beta 1 (TGFb1) Biomarker Activity (AID 2283072); details: primary human keratinocytes with fibroblasts; actives raise or lower the signal
# In short: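 Human keratinocyte plus foreskin fibroblast primary co-culture, dosed with chemical for 24 h. TGF-b1 quantified by ELISA. Activity fitted bidirectionally against DMSO negative control as baseline.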
# [12] = read-out: C-C motif chemokine 2 (Homo sapiens) (UniProt P13500); experiment: BSK_KF3CT_MCP1: BioMAP Diversity Plus: KF3CT Assay for Monocyte Chemoattractant Protein 1 (MCP1/CCL2) Biomarker Activity (AID 2283073); details: primary human keratinocytes with fibroblasts; actives raise or lower the signal
# In short: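 Human keratinocyte–foreskin fibroblast co-culture; MCP-1 measured by ELISA 24 h after dosing. Bidirectional fit vs DMSO; cytotoxicity tracked by SRB total protein in parallel cultures.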
# [13] = read-out: Matrix Metallopeptidase 9 (MMP9), MMP9 (gene 4318); experiment: BSK_KF3CT_MMP9: BioMAP Diversity Plus: KF3CT Assay for Matrix Metallopeptidase 9 (MMP9) Biomarker Activity (AID 2283074); details: primary human keratinocytes with fibroblasts; actives raise or lower the signal;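 for AC50: MMP9 protein level quantified by ELISA in the co-culture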
# In short: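 Human keratinocyte and foreskin fibroblast co-culture exposed to chemicals for 24 h; MMP9 biomarker measured by ELISA, bidirectional fitting relative to DMSO; cytotoxicity tracked by SRB total protein staining in parallel cultures.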
# [14] = read-out: urokinase plasminogen activator (uPA), PLAU (gene 5328); experiment: BSK_KF3CT_uPA: BioMAP Diversity Plus: KF3CT Assay for urokinase plasminogen activator (uPA) Biomarker Activity (AID 2283075); details: primary human keratinocytes with fibroblasts; actives raise or lower the signal
# In short: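 Primary human keratinocyte/foreskin fibroblast co-culture exposed to chemical; uPA measured by ELISA at 24 h. Bidirectional fit versus DMSO, with parallel SRB total-protein staining for cytotoxicity.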
# CD40, CD40 (gene 958) = experiment: BSK_LPS_CD40: BioMAP Diversity Plus: LPS Assay for CD40 Biomarker Activity (AID 2283076); details: primary human HUVEC with PBMC; actives raise or lower the signal
# In short: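 HUVEC plus PBMC co-culture stimulated with LPS; CD40 quantified by ELISA 24 h after compound dosing. Fitting was bidirectional relative to DMSO. SRB staining of parallel cultures flagged overt cytotoxicity.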
# [15] = read-out: E-selectin (Homo sapiens) (UniProt P16581); experiment: BSK_LPS_Eselectin: BioMAP Diversity Plus: LPS Assay for Eselectin Biomarker Activity (AID 2283077); details: primary human HUVEC with PBMC; actives raise or lower the signal
# In short: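 Human umbilical vein endothelial cells co-cultured with PBMC under LPS stimulation; cell-surface E-selectin measured by ELISA 24 h after dosing. Change in either direction versus DMSO, with SRB total-protein staining in parallel cultures for cytotoxicity.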
# [16] = read-out: Interleukin-8 (IL8), CXCL8 (gene 3576); experiment: BSK_LPS_IL8: BioMAP Diversity Plus: LPS Assay for Interleukin-8 (IL8) Biomarker Activity (AID 2283078); details: primary human HUVEC with PBMC; actives raise or lower the signal
# In short: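 Human umbilical vein endothelial cells co-cultured with PBMC, LPS-stimulated, exposed to compound for 24 h. IL-8 quantified by ELISA; fitted in both directions against DMSO, with SRB total-protein staining of parallel cultures for cytotoxicity.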
# [17] = BSK_LPS_SRB: Viability Assessment in the BioMAP Diversity Plus: LPS Assay (AID 2283079); details: primary human HUVEC with PBMC;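 note: total protein by sulforhodamine B absorbance as a cytotoxicity measure; measured one day after compound addition; fitted in both directions against DMSO so loss or gain of signal counts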
# In short: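 Co-culture of human umbilical vein endothelial cells and PBMC, read 24 h after dosing. Total protein by 0.1% SRB staining after 10% TCA fixation, absorbance at 560 nm; bidirectional fit against DMSO.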
# [18] = read-out: Interleukin-1 alpha (IL1a), IL1A (gene 3552); experiment: BSK_LPS_IL1a: BioMAP Diversity Plus: LPS Assay for Interleukin-1 alpha (IL1a) Biomarker Activity (AID 2283080); details: primary human HUVEC with PBMC; actives raise or lower the signal
# In short: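 Human umbilical vein endothelial cells co-cultured with PBMC and stimulated with LPS; IL-1a measured by ELISA 24 h after dosing. Bidirectional fitting against DMSO; cytotoxicity checked by SRB staining in parallel cultures.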
# [19] = read-out: Plasminogen activator inhibitor-1 (PAI1), SERPINE1 (gene 5054); experiment: BSK_hDFCGF_PAI1: BioMAP Diversity Plus: hDFCGF Assay for Plasminogen activator inhibitor-1 (PAI1) Biomarker Activity (AID 2283066); details: primary human foreskin fibroblasts; actives raise or lower the signal
# In short: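 Human foreskin fibroblasts in the hDFCGF system were dosed with compound for 24 h; PAI-1 was quantified by ELISA. Bidirectional curve fitting used DMSO as negative control and baseline.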
# Sequence of E-selectin (Homo sapiens) (P16581 whole entry, looked up): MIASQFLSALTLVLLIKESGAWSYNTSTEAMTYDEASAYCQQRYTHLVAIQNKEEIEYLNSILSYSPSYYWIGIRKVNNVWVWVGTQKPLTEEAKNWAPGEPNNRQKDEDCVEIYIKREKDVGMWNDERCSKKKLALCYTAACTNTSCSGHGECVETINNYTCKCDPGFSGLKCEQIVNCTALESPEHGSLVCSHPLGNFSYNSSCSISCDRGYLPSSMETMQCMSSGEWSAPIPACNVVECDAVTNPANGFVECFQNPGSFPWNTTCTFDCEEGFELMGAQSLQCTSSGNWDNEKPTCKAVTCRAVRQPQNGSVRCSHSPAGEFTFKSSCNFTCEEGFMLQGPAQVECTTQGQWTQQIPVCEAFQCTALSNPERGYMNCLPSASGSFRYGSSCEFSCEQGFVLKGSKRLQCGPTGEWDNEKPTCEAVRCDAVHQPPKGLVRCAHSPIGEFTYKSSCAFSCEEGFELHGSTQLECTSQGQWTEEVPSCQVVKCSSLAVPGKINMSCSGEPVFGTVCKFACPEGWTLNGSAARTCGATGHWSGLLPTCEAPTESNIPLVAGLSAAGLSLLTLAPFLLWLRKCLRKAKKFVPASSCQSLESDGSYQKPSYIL
smiles,measurement,setting,value
COc1nc(C)nc(NC(=O)NS(=O)(=O)c2ccccc2CCC(F)(F)F)n1,outcome,[1],inactive
same,outcome,[2],inactive
same,outcome,[3],inactive
same,AC50,[4],439 nM (active)
same,outcome,[4],inactive
same,outcome,[5],inactive
same,outcome,[6],inactive
same,outcome,[7],inactive
same,outcome,[8],inactive
same,outcome,[9],inactive
same,outcome,[10],inactive
same,outcome,[11],inactive
same,outcome,[12],inactive
same,AC50,[13],23.7 µM (active)
same,outcome,[13],inactive
same,outcome,[14],inactive
same,outcome,"CD40, CD40 (gene 958)",inactive
same,outcome,[15],inactive
same,outcome,[16],inactive
same,outcome,[17],inactive
same,outcome,[18],inactive
CCCCOC(=O)c1ccccc1C(=O)OCCCC,outcome,[1],inactive
same,outcome,[2],inactive
same,outcome,[3],inactive
same,outcome,[4],inactive
same,AC50,[5],14 µM (active)
same,outcome,[5],inactive
same,outcome,[6],inactive
same,outcome,[7],inactive
same,outcome,[8],inactive
same,outcome,[9],inactive
same,outcome,[10],inactive
same,outcome,[11],inactive
same,outcome,[12],inactive
same,outcome,[13],inactive
same,outcome,[14],inactive
same,outcome,"CD40, CD40 (gene 958)",inactive
same,outcome,[15],inactive
same,AC50,[16],25.3 µM (active)
same,outcome,[16],inactive
same,AC50,[17],9.66 µM (active)
same,outcome,[17],inactive
same,outcome,[18],inactive
C=CC1(C)OC(=O)N(c2cc(Cl)cc(Cl)c2)C1=O (stereo not drawn),outcome,[2],inactive
same,outcome,[3],inactive
same,outcome,[4],inactive
same,outcome,[5],inactive
same,outcome,[19],inactive
same,outcome,[6],inactive
same,outcome,[7],inactive
same,outcome,[8],inactive
same,outcome,[9],inactive
same,outcome,[10],inactive
same,outcome,[11],inactive
same,outcome,[12],inactive
same,outcome,[13],inactive
same,outcome,[14],inactive
same,outcome,"CD40, CD40 (gene 958)",inactive
same,outcome,[15],inactive
same,outcome,[16],inactive
same,outcome,[17],inactive
same,outcome,[18],inactive
COc1ccc(C(c2ccc(OC)cc2)C(Cl)(Cl)Cl)cc1,AC50,[1],11 µM (active)
same,outcome,[2],inactive
same,outcome,[3],inactive
same,AC50,[4],5090 nM (active)
same,AC50,[5],20 µM (active)
same,outcome,[6],inactive
same,outcome,[7],inactive
same,AC50,[8],8.76 µM (active)
same,AC50,[9],7.74 µM (active)
same,outcome,[10],inactive
same,outcome,[11],inactive
same,outcome,[12],inactive
same,AC50,[13],12.7 µM (active)
same,outcome,[14],inactive
same,AC50,"CD40, CD40 (gene 958)",23.3 µM (active)
same,AC50,[15],27.5 µM (active)
same,AC50,[16],25 µM (active)
same,AC50,[17],20 µM (active)
same,AC50,[18],32.5 µM (active)
C=CCC1=C(C)C(OC(=O)C2C(C=C(C)C)C2(C)C)CC1=O (stereo not drawn),AC50,[2],33.9 µM (active) [middle of 4 runs]
same,AC50,[3],38.9 µM (active) [middle of 4 runs]
same,AC50,[4],35.6 µM (active) [middle of 4 runs]
same,AC50,[5],28.7 µM (active) [middle of 4 runs]
same,outcome,[6],inactive
same,AC50,[7],35 µM (active) and 31 µM (active) and 29.2 µM (active)
same,outcome,[7],inactive
same,AC50,[8],34.7 µM (active) and 25.5 µM (active)
same,outcome,[8],inactive
same,AC50,[9],34.3 µM (active) and 38.6 µM (active)
same,outcome,[9],inactive
same,AC50,[10],31.1 µM (active) and 32.9 µM (active) and 26.7 µM (active)
same,outcome,[10],inactive
same,AC50,[11],26.6 µM (active) and 33.3 µM (active) and 21 µM (active)
same,outcome,[11],inactive
same,AC50,[12],33.6 µM (active) and 36.4 µM (active) and 28.4 µM (active)
same,outcome,[12],inactive
same,AC50,[13],33.6 µM (active) [middle of 4 runs]
same,AC50,[14],33.8 µM (active) and 33.3 µM (active)
same,outcome,[14],inactive
same,AC50,"CD40, CD40 (gene 958)",24.2 µM (active) and 21 µM (active) and 27.6 µM (active)
same,outcome,"CD40, CD40 (gene 958)",inactive
same,AC50,[15],31.5 µM (active) and 33.3 µM (active) and 33.1 µM (active)
same,outcome,[15],inactive
same,AC50,[16],32 µM (active) [middle of 4 runs]
same,AC50,[17],33.1 µM (active) [middle of 4 runs]
same,AC50,[18],34.3 µM (active) [middle of 4 runs]
